Compound activity deposited in PubChem by National Center for Advancing Translational Sciences (NCATS).
IMPase cell inh: IMPase inhibition in cells | P97697 | CHO-M1 cells, IP1 accumulation, HTRF TR-FRET ratio | inhibition (IP1 accumulation), % at 46.1 µM | 120,000 tested, under 10 active; active = well fitted curve in the direction sought with a large enough effect in the signal ratio, not every such curve was filed as active; inconclusive = small, poorly fitted or top-dose-only effect, or a change in a side signal; inactive = no such curve, though single readings can be large or run the other way; the % refers to the signal ratio;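 also: cells stimulated with carbachol in lithium chloride buffer; plate controls were DMSO basal wells for no effect and reference inhibitor wells for full effect; higher means more IMPase inhibition seen as more IP1 and lower FRET ratio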
Target sequence (P97697 whole entry, looked up): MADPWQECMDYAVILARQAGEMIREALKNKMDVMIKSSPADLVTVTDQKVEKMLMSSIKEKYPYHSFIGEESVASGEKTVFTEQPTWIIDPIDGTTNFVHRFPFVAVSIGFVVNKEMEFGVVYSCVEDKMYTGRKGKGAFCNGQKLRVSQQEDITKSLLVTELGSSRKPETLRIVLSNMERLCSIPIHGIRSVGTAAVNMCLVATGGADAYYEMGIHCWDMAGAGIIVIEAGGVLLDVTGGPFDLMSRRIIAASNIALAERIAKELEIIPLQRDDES
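Measured: the HTRF emission ratio (665/620 nm) plus the 620 nm donor channel, each fitted to the Hill equation to give AC50. Cells were CHO-M1 given compounds up to 46 uM and a 30 min carbachol stimulation at 37C.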
PNC assembly inh: inhibitors of perinucleolar compartment assembly; 140,000 tested, 3.1% active; PC3M PTB-GFP, PNC prevalence imaging, 16 h; hits give low values; AID 2417; activity change (PNC), negative = inhibition, % at 10 µM;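 active = readout at or below -70, meaning at least 70% loss of cells showing the perinucleolar compartment, a nuclear body marking cancer cells; inconclusive = readout between -30 and a set limit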;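 also: plate controls were DMSO wells for no effect and camptothecin positive control wells for full effect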
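Read-out is percentage of cells bearing a perinucleolar compartment, from automated 20x imaging of fixed, Hoechst-stained PC3M PTB-GFP cells. Cells were seeded 4 h, then exposed 16 h to compound (23 nl of library stock) in duplicate plates.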
LMNA splice mod: LMNA splicing modulation. HeLa LMNA splicing GFP/RFP minigene ratio, 48 h. Potency, µM (top dose mostly 46.1 µM), without a hit: at the top dose ratio change, negative = inhibition, hits mostly inhibitors. 200,000 tested, 0.01% active. AID 1487; active = well fitted inhibition curve with a large enough effect in the signal ratio, with a control signal flat, not every such curve was filed as active; inconclusive = small, poorly fitted or top-dose-only effect, or effect the other way, or a change in a side signal; the % refers to the signal ratio; also: potency is read from the fitted curve at half-maximal effect
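Read-out is the ratio of GFP to DsRed2 object intensity, acquired by 488 nm laser-scanning cytometry on HeLa lamin A-EGFP minigene reporter cells. Compound incubation 48 hrs at 37 °C in Opti-MEM with 2% FBS; DMSO 0.5% final.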
An asterisk follows results filed as active; ? = inconclusive; · = not tested or not shown; [ ] = dose if it differs, or a comment. Shown is part of a subset that was picked to be rich in hits. Unless noted, % is scaled to controls: 0 for no effect and ±100 for the full control effect.

SMILES	IMPase cell inh	PNC assembly inh	LMNA splice mod
CC(=O)c1ccc(NC(=O)CCn2cccn2)cc1	·	·	-8%[46 µM]
CCNc1ncc2nc(-c3cc(F)cc(F)c3)c(=O)n(Cc3ccc(F)cc3)c2n1	·	·	-7%
CC1(C)NC(=O)N(CC(O)CN2CCCCC2)C1=O (stereo not given)	-11	-94*	14%
CCN(c1cccc(C)c1)S(=O)(=O)c1ccc2c(c1)CCN2C(C)=O	9	29	?
CCOc1ccc2nc(NC(=O)c3cccnc3)sc2c1	·	-108*	13%
CCOc1cc2c(cc1OCC)C(c1ccccc1)N(c1ccccc1)C(=O)C2 (stereo not given)	·	-93*	-23%
COc1cc(C(c2c(C)[nH][nH]c2=O)c2c(C)[nH][nH]c2=O)ccc1OS(=O)(=O)c1ccccc1	-2	11	?
CC1CN(C(=O)COC(=O)c2ccc(Cl)nc2)CC(C)O1 (stereo not given)	·	·	-4%[46 µM]
Cc1cccc(C)c1NC(=O)C1CCCN1S(=O)(=O)c1ccccc1 (stereo not given)	·	·	-22%[46 µM]
Cc1ccsc1C(=O)Nc1ccc(F)c([N+](=O)[O-])c1	·	-81*	?
N/C(=N\OC(=O)c1ccco1)c1cccc(Br)c1	-4	-19	2%
CSc1nnc(CNC(=O)C23CC4CC(CC(C4)C2)C3)n1Cc1ccccc1	-5	-115*	-1%
O=C(COC(=O)Cn1cnc2ccccc21)NCCc1ccccc1	1	-83*	-8%
COc1ccc(-c2nnc(SCC(=O)N3c4ccccc4Sc4ccccc43)o2)cc1	-3	-100*	-4%
O=C(Nc1ccccc1C(=O)N1CCOCC1)c1cccc(S(=O)(=O)N2CCCC2)c1	-10	-90*	5%
O=C(CNC(=O)c1ccc(Cl)cc1)OCC(=O)N1CCCC1	·	·	-4%[46 µM]
Cc1ccc(C)c(NC(=S)NNC(=O)c2csc3c2CCCC3)c1	6	-27	-14%
O=C(CN1C(=O)CCn2nc(-c3ccccc3)cc21)NCc1ccc(F)cc1	·	·	0%[46 µM]
COc1ccccc1NC(=O)N1CCN(c2nnc(C)c3c(C)n(-c4ccccc4)nc23)CC1	·	·	-3%[46 µM]
COc1ccc(CC(=O)NNC(=O)CCc2ccccc2)cc1OC	·	·	-4%[46 µM]
Cc1ccccc1Cn1nc(C)c(NC(=O)/C=C/c2cnn(C)c2)c1C	·	-114*	-5%
Cc1ccccc1OCC(=O)OCc1cc(=O)n2nc(C3CCCCC3)sc2n1	·	·	6%[46 µM]
COCCN(C(=O)CNC(=O)c1cccs1)C(C(=O)NC1CCCC1)c1cccs1 (stereo not given)	-3	-23	11%
CC1CCCN(C(=S)Nc2ccc3nc4n(c(=O)c3c2)CCCCC4)C1 (stereo not given)	2	-119*	?
COc1ccc(/C(C)=N\Nc2nc(-c3ccccc3)cc(=O)[nH]2)cc1	·	-5	2%
SMILES	IMPase cell inh	PNC assembly inh	LMNA splice mod
Cc1ccc(CC2SC(=O)NC2=O)cc1Cl (stereo not given)	-11	-100*	-8%
CCn1c(COc2ccccc2C)nnc1SCc1nc2ccccc2c(=O)[nH]1	·	·	14%[9.22 µM]
Cc1occc(=O)c1OC(=O)Nc1ccc(Cl)c(Cl)c1	·	-113*	?
O=C(CNC(=S)N(CCCN1CCOCC1)Cc1cccs1)N1CCCCCC1	·	·	12%[9.22 µM]
O=C(Nc1cccc(F)c1)c1ccccc1-c1ccccc1	-1	-103*	-6%
COc1ccc(N2C(N)=C(C#N)C(c3ccsc3)C3=C2CCCC3=O)c(OC)c1 (stereo not given)	·	-109*	?
CCN(CC)CCCN1C(=O)C(=O)/C(=C(/O)c2ccc3c(c2)OCCO3)C1c1ccco1 (stereo not given)	-13	20	11%
CCc1sc(NC(=O)CCC(=O)O)nc1-c1cc2ccccc2oc1=O	·	·	6%[46 µM]
COc1ccc(N=C2SC(CC(=O)Nc3ccc(F)cc3)C(=O)N2Cc2ccco2)cc1 (stereo not given)	·	-6	?
Cc1ccc(-n2nnnc2SCC(=O)N2CCc3ccccc3C2)c(C)c1	-2	?	?
CCOc1ccc(C(=O)NCc2ccccn2)cc1	9	5	0%
CC1=CC(=O)C(C(C)C)=CC1=NC(=O)c1ccc(C)cc1	·	·	-16%[46 µM]
Cc1ccc(Oc2ccc(NC(=O)c3ccco3)cc2)cc1	6	12	?
COc1ccc(-c2nc(SCC(=O)Nc3ccccc3)c(-c3ccc(F)cc3)[nH]2)cc1OC	22	·	·
Cc1ccccc1Cc1c(C)nc2c(C(=O)NCc3ccc4c(c3)OCO4)cnn2c1C	9	?	?
O=C1C(Cl)=C(N2CCOCC2)C(=O)N1c1ccccc1Cl	0	28	2%
Cc1nc2c(c(C)c1C#N)C(=O)c1ccccc1-2	·	-96*	-23%
CC(=O)Nc1cccc2c1C(=O)N(c1cccc(OC(C)=O)c1)C2=O	·	·	5%[46 µM]
